Laboratory results reported in PubChem BioAssay (Tox21).
Several values for one entry are separate records, joined by “and”; a condition that tells them apart may be missing. Identical values can stand only once. Inconclusive results are not listed. Activity calls are given as the source filed them. Unless noted, calls come from the whole dose curve; as a rule, active = well fitted curve in the direction sought with a large enough effect in the repeat runs; inconclusive = weak or mixed curves; inactive = no such curve, though single readings can be large; an effect the other way counts as inactive or inconclusive.

Assays:
[1] = A CellTox Green Cytotoxicity Assay to monitor cytotoxicity in HepG2 cells - 8 hour (AID 1224890); note: nearly all actives have a fitted effect of over 45% in size
Summary of the method: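 Nonlytic assay: viable cells exclude the dye, so fluorescence scales with cell death. HepG2 at 600 cells/well, compounds added after 5 h, signal read across 40 h.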

[2] = qHTS assay to identify small molecule antagonists of the estrogen receptor alpha (ER-alpha) signaling pathway using the BG1 cell line in the presence of 0.1 nM 17-beta-estradiol - cell viability counter screen (AID 1259241); note: nearly all actives have a fitted effect of over 40% in size
Summary of the method: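 The cell line endogenously expresses full-length ER-alpha and carries four EREs driving luciferase. Cells are cultured 5 days hormone-free, treated 22 hr with compounds and 0.1 nM estradiol, then viability is read by fluorescence.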

[3] = qHTS assay to identify small molecule antagonists of the androgen receptor (AR) signaling pathway using the MDA cell line in the presence of 0.5 nM R1881 - cell viability counter screen (AID 1259242); note: nearly all actives have a fitted effect of over 45% in size
Summary of the method: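 R1881 at 0.5 nM final stimulated MDA-kb2 cells during 16 hr compound treatment at 37C. Cytotoxicity read: CellTiter-Fluor fluorescence after 30 min.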

[4] = molecular target: Estrogen receptor (Homo sapiens) (UniProt P03372); test: qHTS assay to identify small molecule antagonists of the estrogen receptor alpha (ER-alpha) signaling pathway using the BG1 cell line in the presence of 0.1 nM 17-beta-estradiol (AID 1259244); note: nearly all actives have a fitted effect of over 50% in size
Estrogen receptor (Homo sapiens), sequence (P03372 whole entry, looked up): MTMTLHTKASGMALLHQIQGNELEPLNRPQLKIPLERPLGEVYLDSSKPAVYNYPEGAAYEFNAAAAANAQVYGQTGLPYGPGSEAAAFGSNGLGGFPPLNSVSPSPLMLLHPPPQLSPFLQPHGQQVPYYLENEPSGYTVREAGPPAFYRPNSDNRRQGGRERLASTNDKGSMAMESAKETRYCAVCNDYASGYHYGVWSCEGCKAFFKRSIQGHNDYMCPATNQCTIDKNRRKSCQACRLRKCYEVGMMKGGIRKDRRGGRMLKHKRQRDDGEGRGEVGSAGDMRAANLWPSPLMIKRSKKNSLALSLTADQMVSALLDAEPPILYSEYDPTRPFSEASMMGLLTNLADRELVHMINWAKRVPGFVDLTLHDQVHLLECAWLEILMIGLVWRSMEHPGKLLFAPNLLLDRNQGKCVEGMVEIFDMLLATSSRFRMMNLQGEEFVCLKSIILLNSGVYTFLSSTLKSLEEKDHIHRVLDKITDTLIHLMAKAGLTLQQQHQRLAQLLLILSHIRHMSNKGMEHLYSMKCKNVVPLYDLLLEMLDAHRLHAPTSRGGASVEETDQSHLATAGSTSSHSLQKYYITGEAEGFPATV
Summary of the method: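 VM7Luc4E2; 4xERE-luciferase; 0.1 nM E2 final; 22 h co-incubation, 37C; ONE-Glo luminescence after 30 min at room temperature.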

[5] = qHTS assay to identify small molecule phospholipidosis (PLD) inducers (AID 1259344; active = well fitted curve in the direction sought with a large enough effect; an effect the other way counts as inactive or inconclusive; note: potency is the fitted concentration of half-maximal effect)
Summary of the method: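 Quantitative HTS in HepG2: compound plus LipidTOX Red dye for 24 h, paraformaldehyde fixation with Hoechst 33342, widefield high-content imaging; amiodarone as positive and DMSO as negative control.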

[6] = qHTS assay to identify small molecule HDAC inhibitors (AID 1259364);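 note: wild-type HCT-116 cells with endogenous class I/II HDAC activity; top concentration of the series differs between compounds; nearly all actives have a fitted effect of over 45% in size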
Summary of the method: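 Relative class I and II HDAC activity is taken from the luminogenic signal in HCT-116 cells, with compound exposure 2 hr and reagent development 30 min at room temperature.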

[7] = qHTS assay to identify small molecule HDAC inhibitors - cell viability counter screen (AID 1259365); note: series mostly up to about 92 µM; nearly all actives have a fitted effect of over 50% in size
Summary of the method: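 Viability readout: CellTiter-Glo luminescence. Wild-type HCT-116 cells, 2hr compound treatment following overnight attachment at 37 C.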

[8] = qHTS assay to identify small molecule agonists of the sonic hedgehog signaling (Shh) pathway - cell viability counter screen (AID 1259366); note: nearly all actives have a fitted effect of over 50% in size
Summary of the method: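 Viability measured fluorometrically (CellTiter-Fluor, 1hr, 37C) in 3T3 Gli1-Luc reporter cells after 23hr compound exposure within a 24hr incubation at 37C/5% CO2.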

[9] = qHTS assay to identify small molecule antagonists of the sonic hedgehog signaling (Shh) pathway - cell viability counter screen (AID 1259367); note: nearly all actives have a fitted effect of over 55% in size
Summary of the method: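 Seed 3T3 Gli1-Luc cells at 2,000 per well; incubate 4 hr; add compound in DMSO, then conditioned medium; incubate at 37C with 5% CO2; add CellTiter-Fluor after 23 hr; read fluorescence 1 hr later.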

[10] = qHTS assay to identify small molecule agonists of the sonic hedgehog signaling (Shh) pathway (AID 1259368; calls by dose curve;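 note: NIH/3T3-derived 3T3Gli1-Luc cells carrying a stable Gli1-driven firefly luciferase reporter; series mostly up to about 92 µM; nearly all actives have a fitted effect of over 15% in size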)
Summary of the method: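 Mouse fibroblast (NIH/3T3) reporter cells with stably integrated Gli1-Luc were treated 24 hr with compound; firefly luciferase luminescence served as the read-out.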

[11] = qHTS assay to identify small molecule antagonists of the sonic hedgehog signaling (Shh) pathway (AID 1259369; calls by dose curve; note: nearly all actives have a fitted effect of over 45% in size; note: potency is the fitted concentration of half-maximal effect)
Summary of the method: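 Conditioned medium drives Shh signalling in 3T3Gli1-Luc cells; compounds in DMSO co-applied, 24hr at 37 C, then luciferase luminescence.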

[12] = molecular target: Estrogen receptor beta (Homo sapiens) (UniProt Q92731); test: qHTS assay to identify small molecule agonists of the estrogen receptor beta (ER-beta) signaling pathway (AID 1259377; active = well fitted activation curve with a large enough effect in the signal ratio in the repeat runs, not every such curve was filed as active; the % refers to the signal ratio; note: potency is the fitted concentration of half-maximal effect)
Estrogen receptor beta (Homo sapiens), sequence (Q92731 whole entry, looked up): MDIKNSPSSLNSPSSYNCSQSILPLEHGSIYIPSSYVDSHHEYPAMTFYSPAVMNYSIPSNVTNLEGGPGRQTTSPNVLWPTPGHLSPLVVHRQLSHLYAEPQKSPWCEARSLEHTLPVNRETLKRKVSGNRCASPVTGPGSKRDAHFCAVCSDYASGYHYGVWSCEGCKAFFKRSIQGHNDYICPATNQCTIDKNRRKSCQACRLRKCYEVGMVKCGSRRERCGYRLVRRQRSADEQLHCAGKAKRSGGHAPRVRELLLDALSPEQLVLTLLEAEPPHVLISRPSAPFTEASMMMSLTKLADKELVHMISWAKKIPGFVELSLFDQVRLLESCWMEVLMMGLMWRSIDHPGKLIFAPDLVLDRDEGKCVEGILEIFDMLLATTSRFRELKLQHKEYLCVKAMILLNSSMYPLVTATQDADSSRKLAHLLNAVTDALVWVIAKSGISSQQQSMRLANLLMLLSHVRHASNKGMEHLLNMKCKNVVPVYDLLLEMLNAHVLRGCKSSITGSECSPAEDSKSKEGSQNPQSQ
Summary of the method: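 A UAS-controlled beta-lactamase reporter in ER-beta-UAS-bla HEK293T cells reports receptor activation. Compounds act for 16 hr at 37C in 2% charcoal-stripped serum, and a FRET substrate is read by fluorescence after 2 hours.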

[13] = qHTS assay to identify small molecule agonists of the androgen receptor (AR) signaling pathway in the presence of an antagonist - cell viability counter screen (AID 1259379);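 note: MDA-kb2 human breast cancer cells carrying an MMTV luciferase reporter; series mostly up to about 92 µM; nearly all actives have a fitted effect of over 25% in size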
Summary of the method: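 A CellTiter-Fluor read-out measured viability of MDA-kb2 reporter cells (MMTV promoter with AR and GR response elements). Treatment: nilutamide 3.0uM final with compounds at 15 concentrations, 16 hr, 37C, 0% CO2.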

[14] = qHTS assay to identify small molecule agonists of the estrogen receptor beta (ER-beta) signaling pathway - cell viability counter screen (AID 1259380); note: nearly all actives have a fitted effect of over 30% in size; note: potency is the fitted concentration of half-maximal effect
Summary of the method: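 Cells used were ER-beta-UAS-bla HEK293T in medium with 2% charcoal-stripped FBS. They were treated for 16 hr at 37C. Viability came from CellTiter-Glo luminescence.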

[15] = qHTS assay to identify small molecule antagonists of the estrogen receptor beta (ER-beta) signaling pathway - cell viability counter screen (AID 1259382); note: series mostly up to about 92 µM; nearly all actives have a fitted effect of over 55% in size
Summary of the method: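 Agonist-stimulated (1nM E2) ER-beta-UAS-bla HEK293T cells are incubated with library compounds for 16 hr at 37C. Cell viability is then assessed in the reporter-assay wells by adding CellTiter-Glo and reading luminescence after 30 min.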

[16] = qHTS assay to identify small molecule agonists or antagonists of the thyroid stimulating hormone receptor (TSHR) signaling pathway - wild type cell line counter screen (AID 1259384; calls by dose curve)
Summary of the method: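 Wild-type Hek293 cells, 800/well, 18 h at 37C, then compound with Ro20-1724 for 30 min RT. cAMP by HTRF (cAMP-d2/anti-cAMP cryptate), 1 h RT, fluorescence read. 15 concentrations, triplicates.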

[17] = molecular target: Estrogen receptor beta (Homo sapiens) (UniProt Q92731); test: qHTS assay to identify small molecule antagonists of the estrogen receptor beta (ER-beta) signaling pathway (AID 1259378; active = well fitted inhibition curve with a large enough effect in the signal ratio in the repeat runs, not every such curve was filed as active; the % refers to the signal ratio)
Summary of the method: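 ER-beta-UAS-bla HEK293T cells in 2% charcoal-stripped FBS medium treated with compound plus 1nM final 17-beta-estradiol for 16 hr at 37C. Beta-lactamase reporter read by FRET substrate fluorescence after 2 hours at room temperature.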

[18] = molecular target: Estrogen receptor (Homo sapiens) (UniProt P03372); test: qHTS assay to identify small molecule agonists of the estrogen receptor alpha (ER-alpha) signaling pathway in the presence of an antagonist (AID 1259383; calls by dose curve; note: top concentration of the series differs between compounds; nearly all actives have a fitted effect of over 15% in size)
Summary of the method: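 Using VM7Luc4E2 cells seeded 24hr before treatment, antagonist ICI-182,780 (10.0nM final) was added, followed by compounds at 15 concentrations. Plates incubated 22hr; ONE-Glo luminescence quantified reporter activity.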

Measured: Potency

C[C@]12CC[C@H](O)CC1=CC[C@@H]1[C@@H]2CC[C@]2(C)C(=O)CC[C@@H]12
active: [5] 10 µM | [11] 1.37 µM and 19.3 µM | [12] 386 nM and 473 nM | [14] 48.6 µM and 27.3 µM
not listed: [17] | [18]
inactive: all other assays above

Nc1nc(N)nc(NC2CC2)n1
not listed: [3] | [4] | [7] | [18]
inactive: all other assays above

N#CN=C(N)N
not listed: [3] | [5] | [7]
inactive: all other assays above

OCc1ccco1
not listed: [3] | [5]
inactive: all other assays above

CC(=O)C1CCOC1=O (stereo not given)
not listed: [3] | [4] | [5] | [18]
inactive: all other assays above

Cc1cccc(N)c1C
not listed: [3] | [5]
inactive: all other assays above

O=[N+]([O-])c1ccc(Cl)c(Cl)c1
not listed: [3] | [5] | [7] | [12] | [17]
inactive: all other assays above

O=C(O)CCCc1ccc(N(CCCl)CCCl)cc1
not listed: [3] | [7] | [12] | [17]
inactive: all other assays above

O=P1(NCCCl)OCCCN1CCCl (stereo not given)
not listed: [3] | [4] | [7] | [12] | [17] | [18]
inactive: all other assays above

Clc1cnc(Oc2ccc(Oc3ncc(Cl)cc3Cl)cc2)c(Cl)c1
not listed: [3] | [4] | [5] | [18]
inactive: all other assays above

Nc1ncc([N+](=O)[O-])s1
not listed: [3] | [5] | [7]
inactive: all other assays above

CCCCC(CC)C(=O)Cl (stereo not given)
not listed: [3] | [5] | [7]
inactive: all other assays above

C=CC#N
not listed: [3] | [5]
inactive: all other assays above

Oc1ccc(Cl)cc1
not listed: [3] | [4] | [12] | [17] | [18]
inactive: all other assays above

CCOP(=S)(OCC)Oc1cc(C)nc(C(C)C)n1
not listed: [3] | [4] | [7] | [12] | [17] | [18]
inactive: all other assays above

Cc1ccc(O)c(C)c1
not listed: [3] | [5] | [7]
inactive: all other assays above
